Screening results as filed in PubChem.
ELG1 DNA repair: blocks ELG1-dependent DNA repair in HEK293T cells | HEK293T ELG1-luciferase reporter, luminescence, 16 h; DNA damage induced by 5-fluorouridine | Potency, µM (top dose mostly 46.1 µM), for inactives: at the highest dose activity change, negative = inhibition, most hits filed as inhibitors | hit rate 2.3% among 330,000 | AID 504467; further: potency means the concentration at half of the fitted maximal effect; on the % scale 0 is the no-effect control and ±100 the full control effect; nearly all actives have a fitted effect of over 55% in size
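Reporter activity after DNA damage by 5-fluorouridine is monitored. Compound-treated cells incubate 16 hr at 37 °C, then ONE-Glo is added for 30 min before luminescence reading.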
RORg inh: blocks mouse ROR gamma transcriptional activity. hit rate 5.4% among 310,000. Potency, µM (highest dose often 53.6 µM), for the others: top-dose activity change, negative = inhibition, actives largely listed as inhibitors. P51450. Drosophila S2 Gal4-RORgamma UAS-luciferase reporter, 20 h; further: potency means the concentration at half of the fitted maximal effect; on the % scale 0 is the no-effect control and ±100 the full control effect; nearly all actives have a fitted effect of over 60% in size
Target sequence (P51450 whole entry, looked up, the tested form may be a part): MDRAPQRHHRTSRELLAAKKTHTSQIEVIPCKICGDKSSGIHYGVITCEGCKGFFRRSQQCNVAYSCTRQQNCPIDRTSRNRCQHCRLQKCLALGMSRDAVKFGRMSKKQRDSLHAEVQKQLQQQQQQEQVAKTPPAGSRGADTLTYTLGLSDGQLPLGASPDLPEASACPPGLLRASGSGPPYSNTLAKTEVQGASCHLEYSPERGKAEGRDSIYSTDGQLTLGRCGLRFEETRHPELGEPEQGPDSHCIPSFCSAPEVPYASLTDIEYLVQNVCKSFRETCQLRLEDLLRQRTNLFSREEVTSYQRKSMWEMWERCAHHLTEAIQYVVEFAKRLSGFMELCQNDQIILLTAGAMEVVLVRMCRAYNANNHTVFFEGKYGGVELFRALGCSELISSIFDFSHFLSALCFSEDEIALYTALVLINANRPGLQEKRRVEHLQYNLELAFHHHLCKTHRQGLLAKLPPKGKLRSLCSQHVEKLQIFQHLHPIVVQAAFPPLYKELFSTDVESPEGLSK
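Luminescence from a UAS-regulated Photinus luciferase reporter in stably transfected Drosophila Schneider cells is measured; decreased signal marks ROR gamma inhibition. Fusion expression is induced by 700 uM copper sulfate for 20 hr.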
Gal4-VP16 FLuc: counter-screen for ROR gamma inhibitors: Gal4-VP16 reporter; AID 2546; Potency, µM (series often up to 53.6 µM), for inactives: top-dose activity, negative = inhibition, hits mostly inhibitors; Drosophila S2 Gal4-VP16 UAS-luciferase, luminescence, 20 h; hit rate 3.5% among 310,000;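 further: Gal4-VP16 expression switched on by copper sulfate through the metallothionein promoter; potency means the concentration at half of the fitted maximal effect; on the % scale 0 is the no-effect control and ±100 the full control effect; nearly all actives have a fitted effect of over 50% in size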
p53 reactivation: re-activators of mutant p53. H1299 p53-A138V BP100-luciferase reporter, luminescence, 24 h. Potency, µM (series often up to 92.2 µM), for inactives: at the highest dose activity change, positive = activation, usual class: activators. hit rate 0.063% among 320,000. AID 504706; further: potency means the concentration at half of the fitted maximal effect; % of control where 0% means no effect; nearly all actives have a fitted effect of over 45% in size
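p53-null H1299 cells stably carrying temperature-sensitive p53-A138V and a BP100-luciferase reporter were pinned with compounds (4-point, 1:5 series) and held 24 hrs at 37 deg C. Luminescence was read 10 min after detection reagent.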
BRCA1 expr up: increases BRCA1 expression | AID 624202 | hit rate 1.1% among 380,000 | Potency, µM (titrated, usually from 46.1 µM), without a hit: top-dose activation, usual class: activators | MCF7-BRCA1-FFLuc reporter, luminescence, 48 h; response scale: scaled: vehicle 0%, 10 µM genistein 100%; further: potency means the concentration at half of the fitted maximal effect; nearly all actives have a fitted effect of over 80% in size
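MCF7-BRCA1-FFLuc cells, 2000/well in phenol-red-free MEM, attached 2 h then treated 48 h at 37 C. Luciferase luminescence read 15 min after reagent; normalized to genistein maximum activation (10microM) and DMSO, concentration-response fitted.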
Giardia kill: kills Giardia lamblia; Giardia lamblia trophozoite viability; activity change, % at 7.66 µM, hits read low; hit rate 0.15% among 340,000; in the data active means activity change below about -80%; inconclusive means between about -30% and that limit;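 further: parasites exposed to compound for two days anaerobically before the ATP read; on the % scale 0 is the no-effect control and ±100 the full control effect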
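Trophozoites 100 cells/well + cpd; 48 hrs, 37 deg C, anaerobic. ATPLite 1-Step added, 15-30 min RT, luminescence read (ATP-based viability).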
Active calls of the source: *; ? = inconclusive; nt = not tested or not shown; [ ] = another dose, or the depositor's remark. Shown are actives, neighbours in structure and some others; about 7.6% of the full set was active somewhere. Unless noted, the call rests on the fitted dose curve; in most records, active means well fitted curve in the direction sought with a large enough effect; inconclusive means small, poorly fitted or top-dose-only effect, or another doubt; inactive means no such curve, though single readings can be large; an effect the other way counts as inactive or inconclusive.

SMILES | ELG1 DNA repair | RORg inh | Gal4-VP16 FLuc | p53 reactivation | BRCA1 expr up | Giardia kill
Cc1cc(C)n2c(SCC(=O)N(CC(C)C)c3c(N)n(CC(C)C)c(=O)[nH]c3=O)nnc2n1 | 4% | 3% | 1% | -3% | -5% | 3
NC(N)=NCC1COc2ccccc2O1 (configuration not stated) | nt | 13% | -10% | nt | nt | nt
O=C(Nc1ccc(Nc2ccccc2)cc1)c1ccccc1F | ? | 24% | -10% | -12% | 1.1µM* | -4
Cc1n[nH]c(=O)c2c1nnn2Cc1ccccc1Cl | 2% | -20% | -9% | -7% | 1% | -1
CC(=O)N1N=C(c2ccncc2)OC12CCCCC2 | 18% | -25% | 1% | -1% | 20% | -9
COc1ccc(-c2cnc(C(O)c3ccccc3)[nH]2)cc1 (configuration not stated) | nt | nt | nt | nt | 13µM* | nt
NNC(=O)c1ccc(COc2cccc3cccnc23)cc1 | ? | -1% | 0% | ? | 18% | 7
CCN(CC)S(=O)(=O)c1ccc2c(c1)[nH]c(=S)n2CC | ? | 6.3µM* | -23% | -4% | -19% | -8
C#CCOCCOCCOCCNc1nc(N2CCN(C(=O)CCCCCCCCCCNC(=O)[C@H](CCCCN)n3cc(C)nn3)CC2)nc(N2CCN(C(=O)CCCCCCCCCCNC(=O)[C@@H]([C@H](C)O)n3cc(C)nn3)CC2)n1 | 14µM* | nt | nt | 17% | -52% | -16
O=C(Nc1cccc(S(=O)(=O)N2CCCCC2)c1)c1ccc2ccccc2n1 | -12% | ? | ? | 11% | -24% | 12
COc1cccc(C2=NN(C(=O)c3ccc(C)o3)C(O)(C(F)(F)F)C2)c1 (configuration not stated) | -25% | -79% | ? | -3% | -34% | -19
CN(C(=O)c1ccc(NC(=O)Cc2ccc(NC(=O)C3CCCN(C(=O)C4CCC4)C3)cc2)cc1)C1CCCC1 (configuration not stated) | nt | nt | nt | nt | 21% | 3
CC(=O)c1cccc(NC(=O)CSc2ccc(-c3sc(C)nc3C)nn2)c1 | 23µM* | -5% | 0% | -9% | -15% | 7
O=C(c1ccc2c(=O)n3c(nc2c1)CCCCC3)N1CCN(C(c2ccccc2)c2ccccc2)CC1 | 23µM* | 35% | 6% | -1% | -91% | -22
N#Cc1ncn(-c2ccc(Oc3ccccc3)cc2)c1N | ? | 18% | 2% | 12% | 7% | -13
O=S(=O)(c1ccc(N2CCN(S(=O)(=O)c3ccc4c(c3)OCCO4)CC2)nc1)N1CCCC1 | 8.2µM* | ? | 10% | -6% | -53% | 16
O=C1CC(c2cccc(O)c2)c2cc3c(cc2N1)OCO3 (configuration not stated) | nt | nt | nt | nt | -11% | nt
O=C(N/N=C/c1c(O)ccc2ccccc12)c1ccc(Br)o1 | ? | 3.2µM* | 2.8µM* | 30% | -89% | 0
O=C1Nc2ccccc2CN2C(=O)c3cc(Cl)ccc3NC(=O)C12 (configuration not stated) | nt | nt | nt | nt | 1% | nt
CCOc1ccccc1NC(=S)NC(=O)c1ccco1 | 7% | nt | nt | nt | -1% | 1
O=C(O)Cn1cc(C(=S)N2CCCCC2)c2ccccc21 | 0% | 5% | -14% | 6% | 53% | 14
CCSc1nnc(NC(=O)CSc2nccn2-c2cc(C)cc(C)c2)s1 | 14% | 14µM* | ? | 1% | -8% | -5
O=C(N/N=C\c1c(O)ccc2ccccc12)c1cncc(Br)c1 | ? | 5µM* | 4.5µM* | nt | -81% | -14
O=C(CCCc1nc2ccccc2s1)N1CCN(c2ccccc2)CC1 | -3% | 0% | 4µM* | 5% | -4% | 59
Cc1cc(C)nc(N/N=C/C2=C(N3CCOCC3)C(=C/c3ccccc3)/CC2)n1 | 16µM* | -11% | -20% | 1% | -52% | 10
SMILES | ELG1 DNA repair | RORg inh | Gal4-VP16 FLuc | p53 reactivation | BRCA1 expr up | Giardia kill
CC(C)(C)C(=O)N1CCN(c2nc3ccccc3s2)CC1 | ? | -8% | -4% | ? | 3.2µM* | -24
Cc1nc(-c2c(C(F)(F)F)noc2-c2ccc(O)cc2O)cs1 | -21% | 80% | -26% | -12% | -61% | 2
CCCCn1c(N)c(N(CCOC)C(=O)CSCc2c(C)noc2C)c(=O)[nH]c1=O | 7% | -18% | 6% | 1% | -6% | -8
Cc1cc(F)ccc1-c1cc(C(=O)NCc2ccco2)[nH]n1 | nt | nt | nt | nt | 42% | nt
O=C(NC(=S)Nc1cc([N+](=O)[O-])ccc1O)c1ccc2c(c1)OCO2 | ? | 4µM* | 2.8µM* | ? | ? | ?
COC(=O)c1cc(OC)c(OC)cc1NC(=S)Nc1cc(Cl)ccc1OC | 2% | 1.3µM* | 1.4µM* | -7% | -1% | -14
COCOc1ccc(C=O)c(OCOC)c1 | nt | nt | nt | nt | 4% | 19
O=C(NCCn1ccc2ccccc21)c1ccc2c(c1)OCO2 | ? | -35% | -23% | ? | 2.5µM* | 0
CNC(=O)c1cc(C(=O)c2ccc(C(F)(F)F)cc2)c[nH]1 | ? | 9% | -13% | 11% | 52% | -14
CCOC(=O)/C(=N\Nc1cccc(Cl)c1)Sc1nnc(-c2ccc(OC)cc2)n1C | 1% | 3.5µM* | 11µM* | -12% | 0% | 10
N#Cc1c(-c2ccccc2)c(C#N)c2nc3ccccc3n2c1N | -15% | 7% | ? | -9% | -42% | 14
O=C(O)C1CCN(C(=O)Cc2ccccc2)CC1 | 27% | -6% | -7% | 1% | 15% | -8
COc1ccc(OCC(=O)Nc2cccc(-c3nc4ccccc4o3)c2)cc1 | ? | 2% | -9% | ? | 96% | -26
Cc1ccc2cc(CN(Cc3ccco3)C(=S)NCC3CCCO3)c(=O)[nH]c2c1C (configuration not stated) | 10µM* | 3% | -2% | -1% | -25% | 4
Cc1ccnc(NC(c2ccccc2)c2ccc3cccnc3c2O)c1 (configuration not stated) | nt | nt | nt | nt | -89% | ?
C/C(=C\C(=O)c1ccc(Cl)s1)N(C)C | 12% | 7.1µM* | ? | 2% | 0% | -1
O=C(Cc1ccc([N+](=O)[O-])cc1)NCC1CCCO1 (configuration not stated) | -3% | -12% | 8% | 8% | 9% | 2
CCc1nnc(NC(=O)CSc2nnc(-c3ccccc3O)o2)s1 | 0% | 0.11µM* | 1.1µM* | 3% | 71% | 8
C(=N\Nc1ncnc2sc3c(c12)CCC3)/c1ccncc1 | -9% | 10µM* | 20µM* | -21% | -75% | -10
